Test results taken from PubChem BioAssay AID488841 (Sanford-Burnham Center for Chemical Genomics, 2010).
About 380 (27%) of roughly 1,400 compounds were called active. Some of the results follow. Values without a mark were called inactive.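 How the source made its calls: active means mean inhibition above 50% across duplicate retests at 10 µM; inactive means the rest.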

Assay: yeast NALP1 reporter signal suppression – S. cerevisiae, luminescence, single concentration, NALP1 inhibitor project, confirmation (AID 488841);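 further: plate controls were DMSO in galactose medium for no effect and cells in plain SD medium for full effect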
Conditions: S. cerevisiae NALP1/ASC/Caspase-1 reporter, beta-gal luminescence; at 10 µM; active compounds read high
In the case of `Nc1ccc(C(=O)c2cccs2)cc1`, the inhibition is reported as 44%.
For `CCCn1c(-c2cccnc2Cl)nc2cc(Cl)c(Cl)cc21`, the inhibition was 41.4%.
Work on `N=c1ccn(Cc2ccc(Cl)cc2Cl)cc1` yielded an inhibition of 35.2%.
Work on `Cc1nc2cc(-c3ccc(Cl)cc3)nn2c(C)c1CCC(=O)NC(C)c1ccc2c(c1)OCCO2` (stereo not drawn) yielded an inhibition of 21.6%.
Work on `O=[N+]([O-])c1ccc(-n2nnnc2-c2ccccc2)cc1` yielded an inhibition of 0.15%.
`O=S(=O)(Cc1cc(Sc2ccccc2)nc(-c2ccccc2)n1)c1ccccc1` showed an inhibition of 19.4%.
Molecule `O=[N+]([O-])c1ccc(N2CCCCC2)cc1` has an inhibition of 32.1%.
Work on `CCCc1cc(C(=O)O)c2ccccc2n1` yielded an inhibition of 27.6%.
Molecule `Cc1ccc(Cn2nnnc2CN2CCC(c3nc4ccc(Cl)cc4[nH]3)CC2)cc1` has an inhibition of 34.2%.
For `Cc1ccc(NC(=O)N2CCc3ccccc3C2)cc1`, the inhibition was 64.8% (active).
For `CCOc1ccccc1N1CCN(C(=O)CCCc2nc3ccccc3s2)CC1`, the inhibition was 52.9% (active).
For `COc1ccc(CNCCSc2nnnn2C)cc1OC`, the inhibition was 49%.
In the case of `O=C(Nc1ccc(Cl)c(Cl)c1)c1ccncc1`, the inhibition is reported as 49.2%.
For `N#CC1(C#N)CC(C=O)=C(N)C1(C#N)CC(=O)C12CC3CC(CC(C3)C1)C2` (stereo not drawn), the inhibition was 36.1%.
In the case of `Clc1ccc(SCCCCN2CCOCC2)cc1`, the inhibition is reported as 33%.
Work on `O=C(N/N=C/c1ccc2nccnc2c1)c1ccccc1O` yielded an inhibition of 25.7%.
For `O=C(N/N=C\c1cccc([N+](=O)[O-])c1O)C1COc2ccccc2O1` (stereo not drawn), the inhibition was 56.7% (active).
`O=[N+]([O-])c1ccc2nc(-c3ccccn3)[nH]c2c1` gave an inhibition of 47.6%.
`Cc1ccc(CN2CCN(/N=C/c3cccs3)CC2)cc1` gave an inhibition of 34.5%.
`Cc1ccc(/C=N/Nc2ccnc3cc(Cl)ccc23)c(C)c1` gave an inhibition of 38.3%.
Work on `COc1ccc(CN2CCNC(=O)C2CC(=O)N(Cc2nccn2C)C(C)C)c(OC)c1` (stereo not drawn) yielded an inhibition of 14.8%.
For `O=C(NC(Nc1nc2ccc([N+](=O)[O-])cc2s1)(C(F)(F)F)C(F)(F)F)c1ccccc1Cl`, the inhibition was 99.5% (active).
Molecule `COC1=C(N)C(=O)c2nc(-c3nc(C(=O)O)c(C)c(-c4ccc(OC)c(OC)c4O)c3N)ccc2C1=O` has an inhibition of 33.7%.
With `Cc1ccc(-n2c(Cl)c(Cl)nc(Cl)c2=O)cc1` the inhibition was 100% (active).
`O=C(N/N=C/c1cc2c3c(c1O)CCCN3CCC2)c1ccccc1O` gave an inhibition of 25.8%.
With `Cc1csc(NC(=O)CCc2ccc(S(=O)(=O)N3CCOCC3)cc2)n1` the inhibition was 30.4%.
In the case of `O=C(CCl)Nc1nc(-c2ccco2)c(-c2ccco2)s1`, the inhibition is reported as 32.2%.
For `CC1CCN(c2nc(NCc3ccco3)nc(N)c2[N+](=O)[O-])CC1`, the inhibition was 67.3% (active).
